# PubChem BioAssay (Tox21)
# “And” between values parts separate entries of the source, which are not always exact repeats. Equal entries are not always repeated. Unmarked numbers belong to inactive results. Inconclusive results are not listed. Entries that show only a call come without a potency. The source made the active and inactive calls. Unless noted, calls follow the shape of the dose curve; as a rule, active = well fitted curve in the direction sought with a large enough effect in the repeat runs; inconclusive = weak or mixed curves; inactive = no such curve, though single readings can be large; an effect the other way counts as inactive or inconclusive.
# Legend:
# [1] = qHTS assay for small molecule agonists of the p53 signaling pathway (AID 651631; calls by dose curve; also: nearly all actives have a fitted effect of over 15% in size; also: potency is read from the fitted curve at half-maximal effect)
# Procedure, shortened: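 We treat p53RE-bla HCT-116 cells with compounds for 16 h at 37 °C, add LiveBLAzer B/G FRET substrate for 2 h at room temperature, and measure fluorescence intensity.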
# [2] = qHTS assay for small molecules that induce genotoxicity in human embryonic kidney cells expressing luciferase-tagged ATAD5 (AID 651632); also: nearly all actives have a fitted effect of over 15% in size; also: potency is read from the fitted curve at half-maximal effect
# Procedure, shortened: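 Test compounds were delivered by pin tool onto HEK293T reporter cells (2,000/well) expressing ATAD5 fused to luciferase. After 16 hr at 37C, 5% CO2, Amplite was added for 30 min at room temperature and luminescence was measured.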
# [3] = qHTS assay for small molecule agonists of the p53 signaling pathway - cell viability (AID 651633; calls by dose curve; also: nearly all actives have a fitted effect of over 30% in size; also: potency is read from the fitted curve at half-maximal effect)
# Procedure, shortened: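 p53RE-bla cells were treated with compound for 16 hours at 37 C. Cytotoxicity was then measured as CellTiter-Glo luminescence after 30 min at room temperature.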
# [4] = qHTS assay to test for compound auto fluorescence at 590 nm (red) in HepG2 cells (AID 720674)
# Procedure, shortened: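 HepG2 cells, 2,000 per well in MEM with 10% FBS, attached overnight at 37 C, then got 23 nL compound or DMSO. After 1 hr at 37 C, 5% CO2, red fluorescence was read at 540/590 nm against Rose Bengal sodium as reference.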
# [5] = qHTS assay to test for compound auto fluorescence at 535 nm (green) in HepG2 cells (AID 720675)
# [6] = qHTS assay to test for compound auto fluorescence at 460 nm (blue) in HEK293 cells (AID 720678)
# Procedure, shortened: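 After cell attachment (4-5 hr, 37C), compounds were pinned onto HEK293 monolayers in 10% dialyzed FBS medium. The blue channel (405/460 nm) was read following overnight culture. Equivalency was calculated against triamterene.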
# [7] = qHTS assay to test for compound auto fluorescence at 590 nm (red) in HEK293 cells (AID 720679)
# Procedure, shortened: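 Plates of HEK293 cells (10% dialyzed FBS) are treated with 23 nL compound or DMSO vehicle after a 4-5 hr attachment period, incubated overnight at 37C, and read for red fluorescence at 540/590nm.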
# [8] = qHTS assay for small molecule disruptors of the mitochondrial membrane potential - cell viability (AID 720634; calls by dose curve; also: nearly all actives have a fitted effect of over 20% in size; also: potency is read from the fitted curve at half-maximal effect)
# Procedure, shortened: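 Same-well counter-screen: following the MMP dye addition, CellTiter-Glo was added to 1 hr compound-treated HepG2 cells and luminescence read after 30 min at room temperature.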
# [9] = qHTS assay for small molecule disruptors of the mitochondrial membrane potential (AID 720635); also: potency is read from the fitted curve at half-maximal effect
# Procedure, shortened: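 HepG2 cells exposed to compound 1 hr at 37C, then Mito-MPS dye 30 min. Ratio read of aggregate (540/590 nm) versus monomer (490/535 nm) fluorescence.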
# [10] = qHTS assay for small molecules that induce genotoxicity in human embryonic kidney cells expressing luciferase-tagged ATAD5 - cell viability (AID 651634; calls by dose curve; also: nearly all actives have a fitted effect of over 25% in size; also: potency is read from the fitted curve at half-maximal effect)
# Procedure, shortened: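 Quantitative high-throughput format. HEK293T cells expressing ATAD5 fused to luciferase were plated at 2,000 cells/well and treated 15.5 hr with compound versus DMSO. Viability was determined by fluorescent live-cell protease substrate, 30 min at 37C.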
SMILES,Potency [1],Potency [2],Potency [3],outcome [4],Potency [5],Potency [6],outcome [7],Potency [8],Potency [9],"fluorescence, relative to Rose Bengal [4]","fluorescence, % of fluorescein control [5]","fluorescence, % of triamterene [6]","fluorescence, % of fluorescent control [7]",Potency [10]
CCOC(=O)CCN(SN(C)C(=O)Oc1cccc2c1OC(C)(C)C2)C(C)C,inactive,inactive,inactive,inactive,inactive,inactive,inactive,–,–,–,–,–,–,–
CCN(CC)CCN1C(=O)CN=C(c2ccccc2F)c2cc(Cl)ccc21,inactive,inactive,inactive,–,inactive,inactive,inactive,inactive,–,–,–,–,–,–
CC(C)c1c(CN(C)C(C)Cc2ccccc2)n(C)n(-c2ccccc2)c1=O (stereo not given),inactive,inactive,inactive,–,–,–,–,inactive,inactive,0.213% [at 18.6 µM],-0.0089% [at 18.6 µM],-0.225% [at 18.6 µM],-0.993% [at 18.6 µM],–
BrCCCBr,–,inactive,inactive,inactive,inactive,inactive,inactive,inactive,inactive,–,–,–,–,inactive
Oc1ccc([C@H]2CNCc3c2ccc(O)c3O)cc1O,–,inactive,inactive,–,inactive,inactive,inactive,inactive,inactive,–,–,–,–,inactive
c1ccc(N=NNc2ccccc2)cc1,–,inactive,inactive,inactive,inactive,inactive,inactive,56.4 µM (active),7.1 µM (active) and 5.45 µM (active),–,–,–,–,5.45 µM (active)
Cc1c([N+](=O)[O-])c(C)c([N+](=O)[O-])c(C(C)(C)C)c1[N+](=O)[O-],–,inactive,inactive,inactive,inactive,inactive,inactive,inactive,15.4 µM (active),–,–,–,–,inactive
COc1cnc(OC)n2nc(NS(=O)(=O)c3c(OCC(F)F)cccc3C(F)(F)F)nc12,–,inactive,inactive,inactive,inactive,inactive,inactive,inactive,inactive,–,–,–,–,inactive
Cc1cc2c3c(c1)C(c1ccccc1)=N[C@@H](NC(=O)c1ccncc1)C(=O)N3CC2,–,inactive,inactive,inactive,inactive,inactive,inactive,inactive,–,–,–,–,–,inactive
C=CCOC(=O)c1ccccc1N,–,inactive,inactive,inactive,inactive,inactive,inactive,inactive,inactive,–,–,–,–,inactive
CCOP(=O)(OCC)Oc1nc(Cl)c(Cl)cc1Cl,–,inactive,inactive,inactive,inactive,inactive,inactive,inactive,60.8 µM (active),–,–,–,–,inactive
O=[N+]([O-])c1cc(C(F)(F)F)c(Cl)c([N+](=O)[O-])c1Nc1ncc(C(F)(F)F)cc1Cl,–,inactive,27.3 µM (active),inactive,inactive,inactive,inactive,0.172 µM (active),0.243 µM (active),–,–,–,–,30.6 µM (active)
CN,inactive,–,inactive,inactive,inactive,inactive,inactive,inactive,inactive,–,–,–,–,–
O=C1C[C@@H]2OCC=C3CN4CC[C@]56c7ccccc7N1[C@H]5[C@H]2[C@H]3C[C@H]46,inactive,–,–,inactive,inactive,inactive,inactive,inactive,inactive,–,–,–,–,inactive
O=C(N[C@H]1N=C(c2ccccc2F)c2cccc3c2N(CC3)C1=O)c1cc2ccccc2[nH]1,–,inactive,inactive,inactive,inactive,inactive,inactive,inactive,–,–,–,–,–,inactive
CN1C(=O)[C@@H](NC(=O)c2cc3ccccc3[nH]2)N=C(c2ccccc2)c2ccccc21,–,11.9 µM (active),inactive,inactive,inactive,inactive,inactive,inactive,10.6 µM (active),–,–,–,–,inactive
CCCCc1ccccc1,–,inactive,inactive,inactive,inactive,inactive,inactive,inactive,inactive,–,–,–,–,inactive
ClC1=C(Cl)[C@]2(Cl)[C@H]3[C@H]([C@@H]4C=C[C@H]3C4)[C@@]1(Cl)C2(Cl)Cl,–,inactive,30.6 µM (active) and 61.1 µM (active),inactive,inactive,inactive,inactive,inactive,30.6 µM (active) and 17.2 µM (active),–,–,–,–,inactive
BrCC(Br)(Br)Br,7.11 µM (active),–,–,inactive,inactive,inactive,inactive,inactive,–,–,–,–,–,–
Clc1ccc(C(c2ccc(Cl)cc2)C(Cl)Cl)cc1,–,inactive,62.1 µM (active) and 61.1 µM (active),inactive,inactive,inactive,inactive,inactive,9.85 µM (active) and 9.69 µM (active),–,–,–,–,inactive
Oc1cccc(Cl)c1Cl,–,inactive,inactive,–,inactive,inactive,inactive,inactive,48.8 µM (active),–,–,–,–,inactive
c1cc[n+]2c(c1)-c1cccc[n+]1CC2,–,inactive,inactive,inactive,inactive,inactive,inactive,inactive,inactive,–,–,–,–,inactive
c1csc(-c2ccc(-c3cccs3)s2)c1,34.4 µM (active),–,inactive,inactive,inactive,inactive,inactive,–,61.1 µM (active),–,–,–,–,–
COP(=S)(NC(C)C)Oc1ccc(C)cc1[N+](=O)[O-] (stereo not given),–,inactive,inactive,inactive,inactive,inactive,inactive,inactive,24.3 µM (active),–,–,–,–,inactive
CCN(CC)CCc1c[nH]c2ccccc12,–,inactive,inactive,inactive,inactive,inactive,inactive,inactive,inactive,–,–,–,–,inactive
